# Source: PubChem BioAssay AID624296 (National Center for Advancing Translational Sciences (NCATS), 2012)
# Out of some 350,000 compounds screened, about 9,900 (2.8%) were called active. Roughly 15% stayed inconclusive and do not appear here. The sample holds actives, similar compounds and a random draw of the others, so the mix is not that of the screen. Calls follow the shape of the dose curve; as a rule, active = well fitted activation curve with a large enough effect; inconclusive = small, poorly fitted or top-dose-only effect; inactive = no such curve, though single readings can be large or run the other way.
# Assay: A quantitative high throughput screen for small molecules that induce DNA re-replication in MCF 10a normal breast cells. Also: nearly all actives have a fitted effect of over 50% in size. As to activity, positive = re-replication: % of control where 0% means no effect.
# Conditions: MCF 10A DNA re-replication, Hoechst nuclear intensity, 48 h; series mostly up to 46.1 µM; activity, positive = re-replication: at the top concentration
# Potency is read from the fitted curve at half-maximal effect.
Structure (SMILES),"activity, positive = re-replication",Potency
Cc1ccsc1C(=O)OCC(=O)NCCc1ccccc1,6.08% (inactive),–
CC(C)c1cc(N=O)cc(C(C)C)c1O,7.92% (inactive),–
COc1ccc(-n2c(=S)[nH]c3sc4c(c3c2=O)CCc2ccccc2-4)cc1,-4.02% (inactive),–
CCN(C(=O)COC(=O)c1c(C)nn(-c2ccccc2)c1Cl)c1c(N)n(Cc2ccccc2)c(=O)[nH]c1=O,-1.57% (inactive),–
Cn1c(C(=O)NCCCN2CCN(c3cccc(Cl)c3)CC2)cc2c(=O)n(C)c3ccccc3c21,–,14.6 µM (active)
CN(C)/C=C/C(=O)c1ccccc1F,4.67% (inactive),–
COc1ccc(-c2csc(N3CCN(Cc4ccc5c(c4)OCO5)CC3)n2)cc1,0.265% (inactive),–
O=C1CCCCC1C(=O)c1ccccc1 (stereo not drawn),1.46% (inactive),–
CCC(CO)Oc1cc(NC(=O)c2cccc3ccccc23)c2ncn(C(C)C)c2c1 (stereo not drawn),-2.74% (inactive),–
O=C(CN1CCC(O)(c2ccccc2)CC1)Nc1ccc2c(c1)OCCO2,-3.64% (inactive),–
O=C(Nc1nc2ccc([N+](=O)[O-])cc2s1)c1ccc(S(=O)(=O)N2CCCc3ccccc32)cc1,–,2.59 µM (active)
CCOC(=O)C1=C(C)NC(=O)NC1c1ccccc1 (stereo not drawn),-2.24% (inactive),–
CCc1ccc2c(c1)C(c1ccc([N+](=O)[O-])cc1)=NNC(c1ccccc1)=N2,1.73% (inactive),–
COc1ccc2nc(N3CCCC(O)C3)c(C#N)cc2c1 (stereo not drawn),6.88% (inactive),–
CCN(CC)S(=O)(=O)c1cc(C(=O)Nc2cc(S(=O)(=O)N3CCOCC3)ccc2N2CCCC2)ccc1F,-0.679% (inactive),–
CS(=O)(=O)Nc1ccc(C2=NN(S(C)(=O)=O)C(c3cccs3)C2)cc1 (stereo not drawn),1.04% (inactive),–
N#CCC(=O)N/N=C/c1ccc(SCC(=O)Nc2ccccc2)o1,-2.9% (inactive),–
COc1ccc(CNC(=O)COc2ccccc2C(=O)c2cnn(-c3ccccc3)c2)cc1OC,–,13 µM (active)
COc1cccc(C(=O)Nc2ccc(N3CCN(C(=O)c4ccco4)CC3)cc2)c1,–,20.6 µM (active)
CN(CCc1ccccc1)C(=O)c1cccc(NC(=O)Cc2cccc(NC(=O)C3CCCN(C(=O)CCc4ccccc4)C3)c2)c1 (stereo not drawn),3.16% (inactive),–
Cc1ccc(NC(=O)C2CCC(C(C)(C)C)CC2)cc1S(=O)(=O)N1CCOCC1 (stereo not drawn),–,18.4 µM (active)
Cc1[nH][nH]c(=O)c1C(c1ccc(-c2ccc(Cl)cc2)o1)c1c(C)[nH][nH]c1=O,–,20.6 µM (active)
COc1ccccc1C(=O)NCC(=O)OCC(=O)NNC(=O)c1ccc(Br)cc1,-1.96% (inactive),–
O=C(COC(=O)c1ccc2c(c1)OCCO2)NCc1ccccc1,-0.36% (inactive),–
Cc1cc(=O)n2[nH]c(-c3cccc(Cl)c3)cc2n1,4.55% (inactive),–

Structure (SMILES),"activity, positive = re-replication",Potency
O=C(CN1CCCSc2ccccc21)N1CCN(S(=O)(=O)c2ccccc2)CC1,13.1% (inactive),–
Cn1c(N)c(C(=O)COC(=O)c2cccc(S(=O)(=O)N3CCOCC3)c2)c(=O)n(C)c1=O,1.02% (inactive),–
O=C(NNC(=O)c1ccc(-n2cncn2)c([N+](=O)[O-])c1)c1ccccc1,-2.5% (inactive),–
O=C(COC(=O)c1ccccc1)c1ccc2c(c1)OCCO2,4.61% (inactive),–
Cc1cccc(NC(=O)c2cccnc2Cl)n1,-3.66% (inactive),–
Cc1ccc(N2C(=O)S/C(=C/c3cn(C)c4ccccc34)C2=O)cc1,11.6% (inactive),–
S=C1SCN(CCN2CCOCC2)CN1Cc1ccccc1,5.55% (inactive),–
CCOC(=O)N1CCN(C(=O)c2ccccc2N(Cc2ccccc2)S(=O)(=O)c2ccc(OC)cc2)CC1,–,13 µM (active)
COc1ccc(-c2nc3c(s2)CCc2onc(-c4ccc(OC)cc4)c2-3)cc1,–,4.11 µM (active)
C=CCn1c(=O)n(C)c2c(=O)n(C)c(=O)n(C)c21,-42.5% (inactive),–
CCOC(=O)C1=C(C)N(C[C@@H]2CC[C@@H](Cc3ccc(-c4ccccc4)cc3)O2)C(=O)NC1c1ccc([N+](=O)[O-])cc1 (stereo partly drawn),-15.2% (inactive),–
NC(=O)c1c(Nc2nc3c(F)cccc3s2)sc2c1CCCC2,–,20.6 µM (active)
CC(=O)c1ccc(N2CCN(C(=O)c3ccc(Cl)c(S(=O)(=O)NC4CC4)c3)CC2)c(F)c1,13.4% (inactive),–
Cc1ccc(S(=O)(=O)N(C)C)cc1NC(=O)c1ccc(-n2cncn2)c([N+](=O)[O-])c1,1.7% (inactive),–
O=C(c1cc(=O)c2ccccc2o1)N1CCN(c2ccccc2)CC1,-1.76% (inactive),–
CSc1ncccc1C(=O)Nc1ccc2c(c1)OCO2,2.63% (inactive),–
CCOc1ccc(S(=O)(=O)N2CCN(C(=O)c3oc4ccccc4c3C)CC2)cc1,4.12% (inactive),–
CN(C)C(=O)CCc1ccc2c3c([nH]c2c1)[C@]1(C)[C@@H](C(=O)N2CCCCC2)C[C@H](CC(=O)NCCC2=CCCCC2)C(=O)N1CC3,9.41% (inactive),–
COc1ccc(C(CNC(=O)c2cccc(S(=O)(=O)Nc3ccc(Br)cc3)c2)N(C)C)cc1 (stereo not drawn),0.244% (inactive),–
C=C1CCC(N(O)c2cc(C)on2)C(=C)CCC2C1CC2(C)C (stereo not drawn),12.3% (inactive),–
COc1cc(OC)cc(-c2c(-c3ccc(F)cc3)c3cc(-c4ccc5cc[nH]c5c4)ccc3n2C)c1,3.2% (inactive),–
CCN(C[C@H]1N[C@@](CC)(C(=O)OC)[C@H]2C(=O)N(Cc3ccccc3)C(=O)[C@@H]12)S(=O)(=O)c1ccccc1,0.775% (inactive),–
COc1ccccc1N1N=C(c2cccs2)CC1c1ccccc1 (stereo not drawn),16.3% (inactive),–
CN[C@H](C(=O)NC[C@H]1O[C@@H](n2cnc3c(N)ncnc32)[C@H](O)[C@@H]1O)[C@@H](C)OCc1ccccc1,25.9% (inactive),–
Cc1oc2cc(Br)c(O)c(Br)c2c1C(=O)c1ccccc1,3.43% (inactive),–

Structure (SMILES),"activity, positive = re-replication",Potency
CC(Oc1ccc2c(-c3ccccc3)cc(=O)oc2c1)C(=O)NC(Cc1c[nH]c2ccccc12)C(=O)O (stereo not drawn),-19.5% (inactive),–
COc1ccc2c(c1)C(SCC(=O)NCc1ccccc1)CC(C)(C)O2 (stereo not drawn),-3.92% (inactive),–
C=CC[C@@H](CC(=O)N[C@H](CO)Cc1ccccc1)C(=O)N[C@@H](COC(=O)[C@@H](CC=C)Cc1ccc(F)cc1)Cc1c[nH]c2ccccc12,3.99% (inactive),–
COc1cc(C(=O)CCc2ccc3c(c2)OCO3)cc(OC)c1OC,-18.2% (inactive),–
COc1ccc(S(=O)(=O)N(C)C[C@@H]2Oc3ccc(NC(=O)Nc4c(C)noc4C)cc3C(=O)N([C@H](C)CO)C[C@@H]2C)cc1,1.93% (inactive),–
COc1ccccc1-c1nnc(-c2ccc(F)cc2)o1,1.49% (inactive),–
O=S(=O)(NCCOc1cccc2cccnc12)c1ccc(F)cc1,–,10.3 µM (active)
COC(=O)COc1cccc2c(=O)n(CC(=O)NCCc3ccc(OC)c(OC)c3)ccc12,3.39% (inactive),–
CCC(C)c1ccc(NC(=O)COC(=O)C2CCCC2)cc1 (stereo not drawn),-2.86% (inactive),–
O=C1N[C@H](Cc2c[nH]c3ccccc23)COC(=O)[C@H](Cc2ccc(F)cc2)C/C=C\C[C@H]1CC(=O)N(CCO)Cc1ccccc1,2.57% (inactive),–
CCOC(=O)c1ccccc1NS(=O)(=O)c1ccc(OC)cc1,–,16.4 µM (active)
Cc1ccc(S(=O)(=O)N2CCCCC2)cc1NC(=O)CCNC(=O)c1ccccc1,0.791% (inactive),–
COC(=O)c1cnc(Nc2cc(C)ccc2OC)c2ccccc12,14.9% (inactive),–
COc1ccc(C(=O)NCc2ccc(C)cc2)cc1S(=O)(=O)N1CCCC1,-1.88% (inactive),–
Cc1cccc(C(=O)N[C@H](C(=O)NCc2cccs2)C(C)C)c1,1.53% (inactive),–
CCC(C)CCN1CCN=C1N(C)C (stereo not drawn),23.5% (inactive),–
CC[C@]1(C(=O)OC)[C@H]2C(=O)N(C)C(=O)[C@H]2[C@H]2CN(C)C(=NCc3ccccc3)N21,-7.09% (inactive),–
O=C(Cn1cc(/C=N/NC(=O)c2cccc(C(F)(F)F)c2)c2ccccc21)Nc1ccc(F)cc1,–,20.6 µM (active)
O=c1[nH]nc(SCCS(=O)(=O)c2ccc(F)cc2)n1-c1ccccc1C(F)(F)F,–,18.4 µM (active)
O=C(CNC(=O)c1ccc2ccccc2c1)Nc1ncccc1O,0.181% (inactive),–
O=C(NC1CCCCC1)c1ccc2c(=O)n(CC3CCCO3)c(=O)[nH]c2c1 (stereo not drawn),-3.05% (inactive),–
Cc1cccn2c(=O)c3cc(C(=O)NC4CCCCC4)sc3nc12,1.95% (inactive),–
Cc1nc2c(C(=O)NCc3ccc4c(c3)OCO4)c[nH]n2c(=O)c1Cc1ccccc1F,–,7.31 µM (active)
C=CCNc1nc(N)c(C(=C(C#N)C#N)c2ccccc2)s1,–,16.4 µM (active)
Nc1nc(-c2sc3nc4c(cc3c2N)CCCC4)nc(N2CCOCC2)n1,–,6.51 µM (active)

Structure (SMILES),"activity, positive = re-replication",Potency
Cc1csc2nc(COC(=O)c3cccc(N(C)C)c3)cc(=O)n12,-6.53% (inactive),–
COc1ccc([C@H]2CC(=O)C=C(c3ccc(OC(F)(F)F)cc3)C2)cc1OC,6.41% (inactive),–
CC(C)(C)OC(=O)C[C@@H]1C/C=C\C[C@H](CC(=O)N[C@@H](CO)Cc2ccccc2)C(=O)N[C@H](Cc2ccccc2)COC1=O,2.81% (inactive),–
COc1cc(Cl)ccc1OCc1cc(C(=O)N2CC[C@@H]3CCCC[C@H]3C2)no1,–,16.4 µM (active)
COC(=O)c1ccc(CSc2nnc(N)s2)o1,2.09% (inactive),–
COc1ccc(-c2ccc3c(c2)[C@@H]2C[C@H](N(C)S(=O)(=O)c4ccccc4)[C@H]([C@H](C)O)C(=O)N2CC3)cc1,-0.341% (inactive),–
O=C(CCN1CCCCC1)N=Nc1c(O)[nH]c2ccccc12,–,3.66 µM (active)
C=CC[C@@H](CC(=O)N[C@H](CO)Cc1ccccc1)C(=O)N[C@H](C)COC(=O)[C@@H](CC=C)Cc1ccc(F)cc1,17.3% (inactive),–
Cc1c(CC(=O)NCCCCCC(=O)O)c(=O)oc2cc3occ(-c4ccccc4)c3cc12,5.09% (inactive),–
CCN(C(=O)COC(=O)CCOc1cccc(C)c1)c1c(N)n(Cc2ccccc2)c(=O)[nH]c1=O,0.756% (inactive),–
Cc1cccc(NC(=O)CN2C(=O)c3ccccc3C2=O)c1C,14.4% (inactive),–
COc1ccc(Cl)cc1NC(=O)CCN1CCOCC1,-2.83% (inactive),–
COc1cccc(NC(=O)CN(C)C(=O)CSC(=S)N2CCCC2)c1,1.18% (inactive),–
COc1ccc(C(=O)NCc2ccccc2C)cc1S(=O)(=O)NC1CCCC1,-4.4% (inactive),–
CC(=O)OCC(=O)C1(O)CCC2C3CC(C)C4=CC(=O)CCC4(C)C3C(O)CC21C (stereo not drawn),-0.434% (inactive),–
COc1ccc(CCn2c(=N)c(C(=O)NCc3ccco3)cc3c(=O)n4cccc(C)c4nc32)cc1,–,18.4 µM (active)
Cc1noc(C)c1C(=O)N1CCOCC1,1.06% (inactive),–
C[C@@H]1CN([C@@H](C)CO)C(=O)c2cccc(NS(=O)(=O)c3ccc(F)cc3)c2O[C@H]1CN(C)C(=O)NC1CCCCC1,2.38% (inactive),–
CCN(CC)c1ccc(NC(=O)c2ccc(=O)[nH]c2)cc1S(=O)(=O)Nc1ccc(OC)cc1,18.9% (inactive),–
CN(CC(=O)Nc1ccc(F)cc1)C(=O)c1ccc(-c2ccc(Cl)cc2)o1,1.65% (inactive),–
O=S(=O)(c1cccs1)N1CCN(CCOc2ccccc2)CC1,0.979% (inactive),–
COc1ccc(NC(=O)[C@H](NC(=O)[C@@H]2Cc3ccccc3CN2)c2ccccc2)cc1,1.04% (inactive),–
CCC(Cc1ccccc1)NC(=O)C1CCCCC1 (stereo not drawn),–,0.651 µM (active)
